{"source": "PubChem BioAssay (EPA / NIEHS)", "note": "Activity calls are given as the source filed them. Rule for the calls: active = hit-call score of the fitted dose curve at least 0.9, where 1 is the maximum; inactive = score below 0.9."}
{"assay": "ATG_PBREM_CIS: Attagene CIS-FACTORIAL HepG2 Assay for human Phenobarbital-responsive Enhancer Module (PBREM) (AID 2282955)", "conditions": "HepG2 PBREM cis-reporter, Attagene multiplexed transcription; actives raise or lower the signal", "experimental": "ATG_CIS is a cell-based, multiplexed-readout assay that uses HepG2, a human liver cell line, with measurements taken at 24 hours after chemical dosing in a 24-well plate.ATG_PBREM_CIS is one of 52 assay component(s) measured or calculated from the ATG_CIS assay. It is designed to make measurements of mRNA induction, a form of inducible reporter, as detected with fluorescence intensity signals by Reverse transcription polymerase chain reaction (RT-PCR) and Capillary electrophoresis technology.Data from the assay component ATG_PBREM_CIS was analyzed into 1 assay endpoint. This assay endpoint, ATG_PBREM_CIS, was analyzed with bidirectional fitting relative to DMSO as the negative control and baseline of activity. Using a type of inducible reporter, measures of mRNA for gain or loss-of-signal activity can be used to understand the reporter gene at the transcription factor-level as they relate to the gene NR1I3. Furthermore, this assay endpoint can be referred to as a primary readout, because this assay has produced multiple assay endpoints where this one serves a reporter gene function. To generalize the intended target to other relatable targets, this assay endpoint is annotated to the nuclear receptor intended target family, where the subfamily is non-steroidal.\nHuman liver HepG2 cells are transiently transfected with multiple reporter transcription units (MRTUs) in 6-well plates using FuGene 6 reagent (Roche; 3 ml FuGene/1 mg DNA). The MRTU constructs are regulated by a cis-regulating element (promoter). […] A major difference between the CIS and TRANS system is that in CIS activities of endogenous TFs are measured, whereas the TRANS assay evaluates changes in activities of exogenous, chimeric NR-Gal4 proteins. […] At the end of 24 hour incubation, total RNA was isolated using TriZol reagent (Invitrogen). The isolated RNA is then reverse-transcribed using oligo(dT) primer and Mo-MLV reverse transcriptase (Invitrogen) with DNAse I (Ambion) treatment for 30 min. The one-tenth of the produced cDNA was amplified by PCR using Taq DNA polymerase (Invitrogen) and two reporter sequence-specific primers. The PCR products were fluorescently labeled by primer extension with 6-arboxyfluorescein (6-FAM) 5'-labeled reporter sequence-specific primer (2 min at 95 C, 20 s at 68 C and 10 min at 72 C) and these products were digested with 5U of HpaI (New England Biolabs) for 2h at 37 C. The fragments were purified using Qiaquick PCR columns (Qiagen), analyzed on an ABI 3130xL genetic analyzer (Applied Biosystems) with peak positions identified by using a set of X-rhodamine (ROX)-labeled MapMarker1000 molecular weight standards (BioVentures). The raw capillary electrophoresis data was processed using Attagraph software (Attagene)."}
{"smiles": "c1ccc(Nc2cccc3ccccc23)cc1", "outcome": "inactive"}
{"smiles": "C=C(C)C(=O)OCCOC(=O)C(=C)C", "outcome": "inactive"}
{"smiles": "COC(=O)C=Cc1ccccc1", "outcome": "inactive"}
{"smiles": "N=C1C=CC(=C(c2ccc(N)cc2)c2ccc(N)cc2)C=C1", "outcome": "inactive"}
{"smiles": "CCNc1nc(NC(C)(C)C)nc(OC)n1", "outcome": "inactive"}
{"smiles": "O=c1c(O)c(-c2ccc(O)cc2O)oc2cc(O)cc(O)c12", "outcome": "inactive"}
{"smiles": "CCCSSCCC", "outcome": "inactive"}
{"smiles": "C[Si]1(C)O[Si](C)(C)O[Si](C)(C)O[Si](C)(C)O[Si](C)(C)O1", "outcome": "inactive"}
{"smiles": "CC1=CC=C(C(C)C)CC1", "outcome": "inactive"}
{"smiles": "Oc1ccc(-c2ccccc2)c(Cl)c1", "outcome": "inactive"}
{"smiles": "Nc1ccc(C(=O)OCCCOC(=O)c2ccc(N)cc2)cc1", "outcome": "inactive"}
{"smiles": "CC(=O)c1ccccc1O", "outcome": "inactive"}
{"smiles": "O=C(OCCc1ccccc1)c1ccccc1", "outcome": "inactive"}
{"smiles": "Nc1nc(N)nc(-c2ccccc2)n1", "outcome": "inactive"}
{"smiles": "CC1CCC(=O)C1=O", "note": "(stereo not given)", "outcome": "inactive"}
{"smiles": "CCc1cccc(C)c1N(C(=O)CS(=O)(=O)O)C(C)COC", "note": "(stereo not given)", "outcome": "inactive"}
{"smiles": "CC1(C)[C@@H]2CC[C@@]1(C)C(=O)C2", "outcome": "inactive"}
{"smiles": "C[Si](C)(C)N[Si](C)(C)C", "outcome": "inactive"}
{"smiles": "COC(=O)c1ccc(C(=O)OC)c(C(=O)OC)c1", "outcome": "inactive"}
{"smiles": "Cc1noc(NS(=O)(=O)c2ccc(N)cc2)c1C", "outcome": "inactive"}
{"smiles": "Cc1c(C(=O)c2c[nH]n(C)c2=O)ccc(S(C)(=O)=O)c1C1=NOCC1", "outcome": "inactive"}
{"smiles": "CC(C)CCOCc1ccccc1", "outcome": "inactive"}
{"smiles": "CCCCCCCO", "outcome": "inactive"}
{"smiles": "CCCCC1C(=O)N(c2ccccc2)N(c2ccccc2)C1=O", "outcome": "inactive"}
{"smiles": "c1ccc2cnccc2c1", "outcome": "inactive"}
{"smiles": "Oc1ccc(/C=C/c2cc(O)cc(O)c2)cc1", "AC50": "100 µM (active)"}
{"smiles": "C=CCCCCCCCCC=O", "outcome": "inactive"}
{"smiles": "O=C(O)CC(C(=O)O)S(=O)(=O)O", "note": "(stereo not given)", "outcome": "inactive"}
{"smiles": "CCCCCCOC(=O)CCCCC(=O)OCCCCCC", "outcome": "inactive"}
{"smiles": "O=C1CCCCCCCCCCC1", "AC50": "22.2 µM (active)"}
{"smiles": "CC(Cl)COP(=O)(OCC(C)Cl)OCC(C)Cl", "note": "(stereo not given)", "outcome": "inactive"}
{"smiles": "Cc1ccc2c(c1)CCCN2", "outcome": "inactive"}
{"smiles": "C=C(C)[C@@H]1CC=C(C)CC1", "outcome": "inactive"}
{"smiles": "CC(=O)OCC=C(C)C", "outcome": "inactive"}
{"smiles": "CC(=O)CC(=O)Nc1ccccc1C", "outcome": "inactive"}
{"smiles": "O=C(O)c1cc(O)c2ccccc2c1O", "outcome": "inactive"}
{"smiles": "C=CCOC(=O)c1ccc(C(=O)OCC=C)c(C(=O)OCC=C)c1", "outcome": "inactive"}
{"smiles": "CCCCCCCCCC[N+](C)(CCCCCCCCCC)CCC[Si](OC)(OC)OC", "AC50": "19.3 µM (active)"}
{"smiles": "CC(CC=O)CC(C)(C)C", "note": "(stereo not given)", "outcome": "inactive"}
{"smiles": "C=C(C)C1CC=C(C)CC1", "note": "(stereo not given)", "outcome": "inactive"}
